{"source": "PubChem BioAssay (NCI)", "note": "Several values for one entry are separate records, joined by “and”; a condition that tells them apart may be missing. Equal values may be shown once. This is part of a sample that, as a whole, favours compounds with a hit. Of some 83,000 tested, about 20% had one in any assay.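 Plates (96-well) were seeded with cells, treated with compound at one concentration, and incubated for 48 hours before percent growth was determined.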 Activity calls are given as the source filed them. How the source made its calls: active means growth percent below 10; inactive means the rest.", "data": [{"tested_on": "K-562 leukemia", "test": "NCI-60 one-dose screen, 48 h (100 = growth as untreated, 0 = no growth, -100 = all killed)", "conditions": "10 µM unless noted", "values": [{"compound": "CN(Cc1ccccc1)c1nc(Cl)c(C2CC(c3ccc(F)cc3)=NN2C=O)s1", "note": "(stereo unspecified)", "growth": "77.9% (inactive)"}, {"compound": "CCOC(=O)c1ccc(Nc2ncnc3c2cnn3-c2cccc(F)c2)cc1", "growth": "96.7% (inactive)"}, {"compound": "Cc1ccc2nc3ccccc3c(NCc3ccc(Cl)cc3)c2c1", "growth": "2.63% (active)"}, {"compound": "O=S(=O)(Nc1cc(Sc2cccc3cccnc23)c(O)c2ccccc12)c1ccc(F)cc1", "growth": "-20.1% (active)"}, {"compound": "CCCCC1COc2cccc3c2N1C=C/C3=C\\C(=O)N(C)c1cccc(Cl)c1", "note": "(stereo unspecified)", "growth": "91% (inactive)"}, {"compound": "Cc1ccc(-c2nc3nc(-c4ccc(Cl)cc4)nc(N4CCCNCC4)c3o2)cc1", "growth": "-56.7% (active)"}, {"compound": "COc1cc(NS(=O)(=O)C(C)C)cc(-c2cc(-c3ccc(N4CCNCC4)cc3)cnc2N)c1", "growth": "5.48% (active)"}, {"compound": "COCCn1cc(-c2csc(-c3cn(C)c4ccc(F)cc34)n2)c2cccnc21", "growth": "2.01% (active)"}, {"compound": "COc1ccc(NC(=O)Nc2ccccc2CNc2nc(Nc3ccc(OCCN4CCCC4)cc3)ncc2Cl)cc1", "growth": "0.588% (active)"}, {"compound": "COc1cc(CNC(=O)CCCC/C=C/C(C)C)ccc1O", "growth": "84.1% (inactive) and 93.3% (inactive)"}, {"compound": "CC(Sc1ccccc1)C(=O)O", "note": "(stereo unspecified)", "growth": "152% (inactive)"}, {"compound": "Cc1ccc(-c2nc3nc(-c4ccccc4)nc(N4CCCNCC4)c3o2)cc1", "growth": "-76.4% (active)"}, {"compound": "CCCCn1c(C(=O)c2c[nH]c3ccccc23)n[nH]c1=S", "growth": "76.1% (inactive)"}, {"compound": "O=C1C(=C(O)c2ccccc2)C(=O)c2ccccc21", "growth": "95.4% (inactive)"}, {"compound": "COc1ccc(-c2c[nH]c(C(=O)O)c2-c2cc(OC)c(OC)c(OC)c2)cc1", "growth": "11.7% (inactive)"}, {"compound": "O=C(Nc1ccc2ccccc2c1)c1cc2ccccc2cc1O", "growth": "71.1% (inactive)"}, {"compound": "N=C(N)SCc1c2ccccc2c(CSC(=N)N)c2ccccc12", "growth": "35.3% (inactive)"}, {"compound": "NNCCc1ccccc1", "growth": "91.5% (inactive) and 105% (inactive)"}, {"compound": "Brc1ccc(/C=C(/C2=NCCN2)n2ccc3ccccc32)cc1", "growth": "45.7% (inactive)"}, {"compound": "C=C(c1ccc(C(=O)O)cc1)c1cc2c(cc1C)C(C)(C)CCC2(C)C", "growth": "53.4% (inactive) and 58.5% (inactive)"}, {"compound": "N=C(N)c1ccc(-c2ccc(-c3ccc(Cl)c(Cl)c3)s2)cc1", "growth": "-11.6% (active)"}, {"compound": "C=C(CN1CC=CCC1)[C@@H]1CC[C@]2(COC(C)=O)CC[C@]3(C)[C@H](CC[C@@H]4[C@@]5(C)CC[C@H](O)C(C)(C)[C@@H]5CC[C@]43C)[C@@H]12", "growth": "91.7% (inactive)"}, {"compound": "O=[N+]([O-])c1cc(C(F)(F)F)ccc1Sc1ccc(C(F)(F)F)cc1[N+](=O)[O-]", "growth": "8.04% (active)"}, {"compound": "CCn1cc(C(=O)NN=C2CCCC2)c(=O)c2ccc(C)nc21", "growth": "93.1% (inactive)"}, {"compound": "O=C(Nc1ccc(Cl)c(Cl)c1)Nc1ccc(Cl)c(Cl)c1", "growth": "-33.4% (active) and 12.4% (inactive)"}, {"compound": "Cn1c(=O)c2c(nc(Nc3cc(=O)[nH]c(=O)[nH]3)n2Cc2ccccc2)n(C)c1=O", "growth": "87.5% (inactive)"}, {"compound": "CCOC(=O)c1c(-c2ccc(OC)cc2)c(C#N)c2c(C#N)c(N)nn2c1N", "growth": "5.64% (active)"}, {"compound": "COc1cc(/C=N/NC(=O)CCN2c3ccccc3Sc3ccccc32)cc(OC)c1OC", "growth": "61.7% (inactive)"}, {"compound": "O/N=C(/c1ccccc1)c1ccc2c3c(cccc13)CC2", "growth": "42.4% (inactive) and 34.2% (inactive)"}, {"compound": "COc1cc(-c2nc3occn3c2-c2ccnc(NCCCNS(=O)(=O)c3ccc(O)cc3)n2)ccc1F", "growth": "80.6% (inactive)"}, {"compound": "CN(C)c1ccc2nc3ccc(=O)cc-3sc2c1", "growth": "20.4% (inactive) and 23% (inactive)"}, {"compound": "ON=C1CCCCCCCC1", "growth": "88.5% (inactive) and 108% (inactive)"}, {"compound": "[Cu+].[NH-][C@H]1C[N-]C(=O)[C@H]([C@H]2CCN=C(N)N2)[N-]C(=O)/C(=C\\NC(N)=O)[N-]C(=O)[C@H](CNC(=O)C[C@@H](N)CCCN)[N-]C(=O)[C@H](CO)[N-]C1=O", "growth": "101% (inactive)"}, {"compound": "CC(C)=CCc1cc(O)c(O)c2oc3cc(O)cc(O)c3c(=O)c12", "growth": "67% (inactive)"}, {"compound": "Cc1ccc(S(=O)(=O)OC[C@@]2(C)CC[C@]3(C)CC[C@]4(C)C(=CC[C@@H]5[C@@]6(C)CCCNC(C)(C)[C@@H]6CC[C@]54C)[C@@H]3C2)cc1", "growth": "-39.5% (active)"}, {"compound": "COc1cc(C=O)ccc1Oc1ccc([N+](=O)[O-])cc1[N+](=O)[O-]", "growth": "97.3% (inactive)"}, {"compound": "COc1cc2ncnc(Nc3ccc(F)c(Cl)c3)c2cc1OCC(=O)N1CCCCC1", "growth": "73.6% (inactive)"}, {"compound": "CCN1C(=S)N(CC)C2C1NC(=S)N2/N=C/C=C/c1ccccc1", "note": "(stereo unspecified)", "growth": "15.5% (inactive)"}]}, {"tested_on": "MALME-3M melanoma", "test": "NCI-60 one-dose screen, 48 h (100 = growth as untreated, 0 = no growth, -100 = all killed)", "conditions": "10 µM unless noted", "values": [{"compound": "CN(Cc1ccccc1)c1nc(Cl)c(C2CC(c3ccc(F)cc3)=NN2C=O)s1", "note": "(stereo unspecified)", "growth": "105% (inactive)"}, {"compound": "CCOC(=O)c1ccc(Nc2ncnc3c2cnn3-c2cccc(F)c2)cc1", "growth": "103% (inactive)"}, {"compound": "Cc1ccc2nc3ccccc3c(NCc3ccc(Cl)cc3)c2c1", "growth": "-14% (active)"}, {"compound": "O=S(=O)(Nc1cc(Sc2cccc3cccnc23)c(O)c2ccccc12)c1ccc(F)cc1", "growth": "-14% (active)"}, {"compound": "CCCCC1COc2cccc3c2N1C=C/C3=C\\C(=O)N(C)c1cccc(Cl)c1", "note": "(stereo unspecified)", "growth": "107% (inactive)"}, {"compound": "Cc1ccc(-c2nc3nc(-c4ccc(Cl)cc4)nc(N4CCCNCC4)c3o2)cc1", "growth": "91.8% (inactive)"}, {"compound": "COc1cc(NS(=O)(=O)C(C)C)cc(-c2cc(-c3ccc(N4CCNCC4)cc3)cnc2N)c1", "growth": "79.6% (inactive)"}, {"compound": "COCCn1cc(-c2csc(-c3cn(C)c4ccc(F)cc34)n2)c2cccnc21", "growth": "84.8% (inactive)"}, {"compound": "COc1ccc(NC(=O)Nc2ccccc2CNc2nc(Nc3ccc(OCCN4CCCC4)cc3)ncc2Cl)cc1", "growth": "-63.7% (active)"}, {"compound": "COc1cc(CNC(=O)CCCC/C=C/C(C)C)ccc1O", "growth": "154% (inactive) and 95.6% (inactive)"}, {"compound": "CC(Sc1ccccc1)C(=O)O", "note": "(stereo unspecified)", "growth": "67.5% (inactive)"}, {"compound": "Cc1ccc(-c2nc3nc(-c4ccccc4)nc(N4CCCNCC4)c3o2)cc1", "growth": "-85.5% (active)"}, {"compound": "CCCCn1c(C(=O)c2c[nH]c3ccccc23)n[nH]c1=S", "growth": "111% (inactive)"}, {"compound": "O=C1C(=C(O)c2ccccc2)C(=O)c2ccccc21", "growth": "103% (inactive)"}, {"compound": "COc1ccc(-c2c[nH]c(C(=O)O)c2-c2cc(OC)c(OC)c(OC)c2)cc1", "growth": "33.7% (inactive)"}, {"compound": "O=C(Nc1ccc2ccccc2c1)c1cc2ccccc2cc1O", "growth": "58.5% (inactive)"}, {"compound": "N=C(N)SCc1c2ccccc2c(CSC(=N)N)c2ccccc12", "growth": "71.3% (inactive)"}, {"compound": "NNCCc1ccccc1", "growth": "82.1% (inactive)"}, {"compound": "Brc1ccc(/C=C(/C2=NCCN2)n2ccc3ccccc32)cc1", "growth": "75.4% (inactive)"}, {"compound": "C=C(c1ccc(C(=O)O)cc1)c1cc2c(cc1C)C(C)(C)CCC2(C)C", "growth": "64.9% (inactive)"}, {"compound": "N=C(N)c1ccc(-c2ccc(-c3ccc(Cl)c(Cl)c3)s2)cc1", "growth": "78.7% (inactive)"}, {"compound": "C=C(CN1CC=CCC1)[C@@H]1CC[C@]2(COC(C)=O)CC[C@]3(C)[C@H](CC[C@@H]4[C@@]5(C)CC[C@H](O)C(C)(C)[C@@H]5CC[C@]43C)[C@@H]12", "growth": "113% (inactive)"}, {"compound": "O=[N+]([O-])c1cc(C(F)(F)F)ccc1Sc1ccc(C(F)(F)F)cc1[N+](=O)[O-]", "growth": "61.9% (inactive)"}, {"compound": "CCn1cc(C(=O)NN=C2CCCC2)c(=O)c2ccc(C)nc21", "growth": "91.8% (inactive)"}, {"compound": "O=C(Nc1ccc(Cl)c(Cl)c1)Nc1ccc(Cl)c(Cl)c1", "growth": "-16.1% (active)"}, {"compound": "Cn1c(=O)c2c(nc(Nc3cc(=O)[nH]c(=O)[nH]3)n2Cc2ccccc2)n(C)c1=O", "growth": "103% (inactive)"}, {"compound": "CCOC(=O)c1c(-c2ccc(OC)cc2)c(C#N)c2c(C#N)c(N)nn2c1N", "growth": "30.8% (inactive)"}, {"compound": "COc1cc(/C=N/NC(=O)CCN2c3ccccc3Sc3ccccc32)cc(OC)c1OC", "growth": "93.3% (inactive)"}, {"compound": "O/N=C(/c1ccccc1)c1ccc2c3c(cccc13)CC2", "growth": "87.6% (inactive) and 91.9% (inactive)"}, {"compound": "COc1cc(-c2nc3occn3c2-c2ccnc(NCCCNS(=O)(=O)c3ccc(O)cc3)n2)ccc1F", "growth": "-7.42% (active)"}, {"compound": "CN(C)c1ccc2nc3ccc(=O)cc-3sc2c1", "growth": "1.88% (active) and 22.1% (inactive)"}, {"compound": "ON=C1CCCCCCCC1", "growth": "100% (inactive) and 98.6% (inactive)"}, {"compound": "[Cu+].[NH-][C@H]1C[N-]C(=O)[C@H]([C@H]2CCN=C(N)N2)[N-]C(=O)/C(=C\\NC(N)=O)[N-]C(=O)[C@H](CNC(=O)C[C@@H](N)CCCN)[N-]C(=O)[C@H](CO)[N-]C1=O", "growth": "101% (inactive)"}, {"compound": "CC(C)=CCc1cc(O)c(O)c2oc3cc(O)cc(O)c3c(=O)c12", "growth": "91.3% (inactive)"}, {"compound": "Cc1ccc(S(=O)(=O)OC[C@@]2(C)CC[C@]3(C)CC[C@]4(C)C(=CC[C@@H]5[C@@]6(C)CCCNC(C)(C)[C@@H]6CC[C@]54C)[C@@H]3C2)cc1", "growth": "-75.8% (active)"}, {"compound": "COc1cc(C=O)ccc1Oc1ccc([N+](=O)[O-])cc1[N+](=O)[O-]", "growth": "114% (inactive)"}, {"compound": "COc1cc2ncnc(Nc3ccc(F)c(Cl)c3)c2cc1OCC(=O)N1CCCCC1", "growth": "99.1% (inactive)"}, {"compound": "CCN1C(=S)N(CC)C2C1NC(=S)N2/N=C/C=C/c1ccccc1", "note": "(stereo unspecified)", "growth": "28% (inactive)"}]}]}
